This is an account of results in PubChem BioAssay.

Assay [1] has as its system Plasmodium falciparum Sir2 (PF13_0152, Sir2A). Briefly: Plasmodium falciparum Sir2A binding compounds – biochemical, small-molecule microarray, 635 nm fluorescence, primary screen (AID 1098).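 Note: score merges spot fluorescence intensity with its signal-to-noise ratio.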 As to conditions: fluorescence 635 nm, higher = more signal.
A short description of assay [2]: probe aDKK1 binding to arrayed compounds – biochemical, biotinylated probe, 635/667 nm fluorescence, primary screen (AID 1099).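 Note: score merges 667nm spot fluorescence with signal to noise across triplicate slides; reference of the scale not given here.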 The conditions noted are these: small-molecule microarray, higher = more signal.
Assay [3] in a line: probe aCHRDL2 binding to arrayed compounds – biochemical, biotinylated probe, 635/667 nm fluorescence, primary screen (AID 1100). As to conditions: small-molecule microarray, higher = more signal.
Assay [4] can be described thus: change in splice reporter luminescence, either direction, cell-based, HEK293, spliceosome inhibition project, primary screen (AID 1101).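 Note: HEK293 cells carrying a splicing-competent luciferase reporter gene; test concentration not given here.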 As to conditions: HEK293 splicing luciferase reporter, 24 h, higher = more signal, called active from +8 up or from −8 down.
Assay [5] concerns the target Fibroblast growth factor 10 (Homo sapiens) (UniProt O15520). Briefly: compounds binding fibroblast growth factor 10 – biochemical, small-molecule microarray, 635 nm fluorescence, primary screen (AID 1102). The conditions noted are these: FGF10 binding, fluorescence 635 nm, higher = more signal.
In assay [6] the test system is glycogen synthase kinase-3 (GSK3A per assay name; protocol says GSK3B). Put plainly: compounds binding glycogen synthase kinase-3 – biochemical, small-molecule microarray, 635 nm fluorescence, GSK3A, primary screen (AID 1103). Note: the record names both GSK3A and GSK3B. As to conditions: fluorescence 635 nm, higher = more signal.
Assay [7] deals with Epidermal growth factor receptor (Homo sapiens) (UniProt P00533). Put plainly: compounds binding epidermal growth factor receptor – biochemical, small-molecule microarray, 635 nm fluorescence, primary screen (AID 1104).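 Note: score merges 667 nm emission intensity with spot signal to noise over triplicate slides.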 The conditions noted are these: EGFR binding, higher = more signal.
Sequence of Epidermal growth factor receptor (Homo sapiens) (P00533 whole entry, looked up): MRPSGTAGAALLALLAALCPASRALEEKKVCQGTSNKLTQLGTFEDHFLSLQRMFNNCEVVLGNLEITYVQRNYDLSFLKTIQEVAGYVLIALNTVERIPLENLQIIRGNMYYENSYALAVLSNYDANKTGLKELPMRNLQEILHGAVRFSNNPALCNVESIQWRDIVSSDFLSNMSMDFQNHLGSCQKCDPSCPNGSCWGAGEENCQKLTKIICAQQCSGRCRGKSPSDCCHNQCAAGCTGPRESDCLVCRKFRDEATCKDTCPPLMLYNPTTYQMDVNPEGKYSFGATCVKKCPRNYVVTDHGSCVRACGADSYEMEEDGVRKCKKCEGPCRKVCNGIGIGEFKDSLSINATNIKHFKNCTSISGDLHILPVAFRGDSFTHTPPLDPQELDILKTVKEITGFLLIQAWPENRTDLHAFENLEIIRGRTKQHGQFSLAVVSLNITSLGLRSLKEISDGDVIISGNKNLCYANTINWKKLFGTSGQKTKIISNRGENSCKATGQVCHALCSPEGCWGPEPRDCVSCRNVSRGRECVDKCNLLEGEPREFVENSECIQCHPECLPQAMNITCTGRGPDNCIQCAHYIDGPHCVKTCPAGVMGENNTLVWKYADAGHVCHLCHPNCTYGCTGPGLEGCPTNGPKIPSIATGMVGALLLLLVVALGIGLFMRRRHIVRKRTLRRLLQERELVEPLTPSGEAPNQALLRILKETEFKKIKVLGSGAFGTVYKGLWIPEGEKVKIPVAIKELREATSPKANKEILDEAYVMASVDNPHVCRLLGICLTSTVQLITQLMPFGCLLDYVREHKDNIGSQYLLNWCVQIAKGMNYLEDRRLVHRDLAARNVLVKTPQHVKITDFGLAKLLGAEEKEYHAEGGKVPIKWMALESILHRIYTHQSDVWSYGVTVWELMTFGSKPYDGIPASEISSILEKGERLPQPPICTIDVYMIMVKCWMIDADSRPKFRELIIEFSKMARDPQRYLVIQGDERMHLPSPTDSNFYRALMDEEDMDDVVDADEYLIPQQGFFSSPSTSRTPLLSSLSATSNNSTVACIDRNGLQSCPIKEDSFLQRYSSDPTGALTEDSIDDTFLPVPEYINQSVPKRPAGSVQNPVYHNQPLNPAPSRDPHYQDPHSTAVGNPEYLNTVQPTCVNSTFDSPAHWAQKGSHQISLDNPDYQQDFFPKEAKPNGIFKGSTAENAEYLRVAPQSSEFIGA
The target in assay [8] is Follistatin-related protein 3 (Homo sapiens) (UniProt O95633). Put plainly: compounds binding follistatin-related protein 3 – biochemical, small-molecule microarray, 635 nm fluorescence, primary screen (AID 1105).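 Note: score merges emission near 667 nm and signal to noise per printed spot across three slides.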 As to conditions: FSTL3 binding, higher = more signal.
Sequence of Follistatin-related protein 3 (Homo sapiens) (O95633 whole entry, looked up): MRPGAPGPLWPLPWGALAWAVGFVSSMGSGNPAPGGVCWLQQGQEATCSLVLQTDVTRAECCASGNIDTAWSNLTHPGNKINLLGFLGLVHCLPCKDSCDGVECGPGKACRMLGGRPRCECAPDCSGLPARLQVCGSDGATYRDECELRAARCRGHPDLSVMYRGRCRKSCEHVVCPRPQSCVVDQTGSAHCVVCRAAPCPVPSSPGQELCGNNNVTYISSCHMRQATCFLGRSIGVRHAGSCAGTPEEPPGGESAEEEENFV
The target of assay [9] is Dickkopf-related protein 1 (Homo sapiens) (UniProt O94907). Put plainly: small molecules binding DKK1 protein – biochemical, small-molecule microarray, 635 nm fluorescence scan, primary screen (AID 1106).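 Note: score merges emission near 667 nm with signal to noise over three replicate slides.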 The conditions noted are these: higher = more signal.
Sequence of Dickkopf-related protein 1 (Homo sapiens) (O94907 whole entry, looked up): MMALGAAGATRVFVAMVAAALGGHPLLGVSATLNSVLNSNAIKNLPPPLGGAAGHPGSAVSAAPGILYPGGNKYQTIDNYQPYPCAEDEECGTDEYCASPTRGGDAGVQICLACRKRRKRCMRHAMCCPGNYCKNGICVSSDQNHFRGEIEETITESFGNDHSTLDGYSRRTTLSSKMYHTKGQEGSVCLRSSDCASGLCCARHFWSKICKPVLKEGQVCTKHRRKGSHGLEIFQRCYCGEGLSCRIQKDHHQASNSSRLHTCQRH
The test system of assay [10] is Inhibin beta A chain (activin A). Put plainly: small molecules binding activin A – biochemical, small-molecule microarray, 635 nm fluorescence scan, primary screen (AID 1107).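 Note: mouse activin A protein probed at 4.33 µg/mL on printed slides; score merges bound-protein fluorescence near 667 nm with spot signal-to-noise.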 The conditions noted are these: INHBA, higher = more signal.

Calls of active or inactive are those of the source.

Sequence of Fibroblast growth factor 10 (Homo sapiens) (O15520 whole entry, looked up): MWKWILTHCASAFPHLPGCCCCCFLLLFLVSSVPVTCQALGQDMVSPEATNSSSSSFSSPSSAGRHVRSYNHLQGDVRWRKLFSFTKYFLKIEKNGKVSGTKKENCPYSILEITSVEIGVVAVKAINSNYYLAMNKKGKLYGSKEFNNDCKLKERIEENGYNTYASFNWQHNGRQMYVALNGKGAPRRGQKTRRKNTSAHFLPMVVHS

For `O=C1O[C@@H](c2ccccc2)[C@@H](c2ccccc2)N2[C@@H](c3ccc(O)cc3)[C@]3(C(=O)Nc4ccc(C#CCCO)cc43)[C@@H](C(=O)Nc3nc4ccccc4s3)[C@H]12`, the composite z-score in assay [1] stood at 0.94; in assay [2], 0.0179; in assay [3], 0.376; in [5], 1.17; in assay [6], 1.13; in assay [7] it was 0.214. Further, the results for the composite z-score in assay [8], in assay [9] and in assay [10] were 0.545, -0.17 and 0.0507, respectively. The z-score in [4] is 0.344 (inactive).

For `CCCCN1CC=CC23O[C@@H]4/C=C\CCC(C)OC(=O)C4[C@H]2C(=O)N(CCCCCCO)[C@@H]3C1=O` (stereo not given in full), the composite z-score is 0.906 in assay [1]; -0.264 in assay [2]; 0.402 in assay [3]; 0.107 in assay [5]; -0.782 in assay [6]; -0.63 in [7]. For the same compound, the composite z-score in assay [8] was -1.04; in assay [9] it was -0.842; in assay [10], 0.703. The z-score in assay [4] was 0.142 (inactive).

Take `COCCOC(=O)N1C(=O)[C@@]2(c3cc(C#Cc4ccc(OC)cc4)ccc31)[C@H](C(=O)N1CCN(c3ncccn3)CC1)[C@H]1C(=O)O[C@H](c3ccccc3)[C@H](c3ccccc3)N1[C@@H]2c1ccccc1OCCO`: the composite z-score in [1] is 0.625; in [2], -0.0221; in assay [3], 0.221; in [5], 0.343; in assay [6] it was -0.142; in [7] it was 0.139. Besides, the results for the composite z-score in assay [8], in [9] and in [10] were -0.181, -0.163 and 0.443, respectively. In assay [4], the z-score was -0.562 (inactive).

Take `CN(C)CCCCNC(=O)[C@H]1C[C@H]2C(=O)N3CCC[C@H]3C(=O)N2[C@H]1c1ccc(O)cc1`: the composite z-score was 0.0292 in assay [1]; -1.21 in assay [2]; -0.65 in assay [3]; -1.51 in [5]; -0.0328 in assay [6]; -0.364 in assay [7]. Moreover, the results for the composite z-score in [8], in [9] and in assay [10] were 0.398, -0.414 and -0.984, respectively. Also, in [4], the z-score is -2.27 (inactive).

As for `Cc1ccc(S[C@]2(C(=O)NC(C)C)CC(=O)N(C3Cc4ccccc4C3)[C@@H]2c2ccc(CO)cc2I)cc1`, the composite z-score in assay [1] is 0.944; in assay [2], -0.253; in assay [3] it was -0.398; in [5], -0.651; in assay [6], 0.1; in [7], -0.922. Further, the composite z-score in assay [8] was -1.13; in [9], -1.18; in assay [10] it was -0.696. Besides, in assay [4], the z-score was -1.44 (inactive).

Consider `COCCCNC(=O)[C@]1(Cc2ccccc2N=[N+]=[N-])N=C(c2ccc(OCCCO)cc2)O[C@@H]1c1ccccc1N=[N+]=[N-]`, for which the composite z-score was 0.707 in assay [1]; 0.609 in assay [2]; 0.942 in assay [3]; 0.955 in [5]; 0.353 in [6]; -0.287 in assay [7]. Moreover, the figures for the composite z-score in assay [8], in assay [9] and in assay [10] were 0.219, -0.589 and 0.738, respectively. Also, in [4], the z-score is 1.93 (inactive).

In the case of `C=CC[C@]12N=C(c3ccc(OCCCO)cc3)O[C@H]1c1ccccc1N(C)C2=O`, the composite z-score in assay [1] stood at 1.24; in assay [2], 0.765; in [3], 0.864; in assay [5], 0.597; in assay [6], 1.3; in assay [7], 0.177. Besides, the values for the composite z-score in assay [8], in [9] and in assay [10] were 0.472, 0.334 and 1.3, respectively. Besides, in assay [4], the z-score was -1.06 (inactive).

In the case of `COCCOC(=O)N1C(=O)[C@@]2(c3cc(C#Cc4ccc(OC)cc4)ccc31)[C@H](C(=O)NC[C@H](O)c1ccccc1)[C@H]1C(=O)O[C@H](c3ccccc3)[C@H](c3ccccc3)N1[C@@H]2c1ccc(O)cc1`, the composite z-score was determined as 0.557 in assay [1]; 0.139 in [2]; 0.234 in [3]; 1.17 in assay [5]; 1.35 in assay [6]; 0.725 in [7]. In addition, the values for the composite z-score in [8], in assay [9] and in assay [10] were 1.41, 0.95 and 0.033, respectively. Besides, in assay [4], the z-score is -0.577 (inactive).

For the compound `C[C@]1(C(=O)O)c2ccccc2C(=O)N(Cc2ccccc2)[C@H]1c1ccc(CO)cc1`, the composite z-score in assay [1] was 1.51; in assay [2], 0.44; in assay [3] it was 1.11; in assay [5] it was -1.97; in assay [6], -1.83; in assay [7] it was -1.63. For the same compound, the composite z-score is -1.38 in assay [8], -1.64 in assay [9] and 0.463 in assay [10]. The z-score in assay [4] was -0.602 (inactive).

On to `O=C1O[C@@H](c2ccccc2)[C@@H](c2ccccc2)N2[C@@H](c3ccccc3OCCO)[C@]3(C(=O)Nc4ccc(C#CC5=CCCCC5)cc43)[C@@H](C(=O)NC[C@H](O)c3ccccc3)[C@H]12`, for which the composite z-score in assay [1] was 1.3; in assay [2] it was -0.108; in assay [3] it was -0.149; in assay [5], 0.717; in assay [6] it was 1.3; in assay [7], 0.496. Besides, the composite z-score amounted to 1.22 in assay [8], 0.352 in [9] and 0.623 in [10]. Further, the z-score in [4] was -1.13 (inactive).

For `[N-]=[N+]=NCc1ccccc1[C@H]1OC(c2ccc(OCCCO)cc2)=N[C@@]1(CCS(=O)(=O)c1ccccc1)C(N)=O`, the composite z-score in assay [1] was 1.37; in assay [2] it was 0.605; in assay [3], 1.07; in assay [5], 1.5; in assay [6], 1.1; in assay [7], -0.216. Besides, the composite z-score was 0.441 in [8], -0.0333 in assay [9] and 1.29 in [10]. The z-score in assay [4] is -0.503 (inactive).

On to `COC(=O)[C@@]1(Cc2ccccc2)[C@H]2c3cc(C(=O)N4CCCC4)n(Cc4ccsc4Br)c3C[C@H]2CN1C(=O)c1ccccc1`, for which the composite z-score was 0.31 in [1]; 1.13 in assay [2]; 1.37 in [3]; 0.832 in assay [5]; 0.572 in [6]; -0.105 in assay [7]. In addition, the figures for the composite z-score in assay [8], in assay [9] and in assay [10] were 0.906, -0.825 and 0.748, respectively. The z-score in assay [4] is -1.31 (inactive).
